Laboratory results published in PubChem BioAssay AID1159580 (chemical genetic matrix, 2015).
The campaign covered roughly 5,500 compounds. About 2,000 (36%) were called active. Inconclusive results (about 18%) are left out. The list shows a part of the results. Unmarked numbers belong to inactive results. Cut-off read from the data, not from the text of the source: active = normalized growth mostly below about 0.91 (no sharp cut-off); inconclusive = no clear call, values can overlap the other calls; inactive = mostly above about 0.92.

Test: chemical genetic growth profiling, strain panel (AID 1159580);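 note: tested at 20 µM; growth read once vehicle control cultures reached saturation at 30 °C; 1 = growth at the plate median or of vehicle wells; lower values mean less growth of the strain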
Details: S. cerevisiae deletion strains, growth OD

In the case of `CCCCCC(=O)Cc1cc(O)cc(O)c1C(=O)Oc1cc(CC(=O)CCCCC)c(C(=O)O)c(OC)c1`, the normalized growth (locus YAL021C, strain ccr4, active compounds read low) is reported as 0.892 (active), the normalized growth (locus YAL026C, strain drs2, active compounds read low) is reported as 0.86 (active) and the normalized growth (locus YAL030W, strain snc1, active compounds read low) is reported as 0.934. The normalized growth (locus YBL061C, strain skt5, active compounds read low) was 0.925, the normalized growth (locus YBR009C, strain hhf1, active compounds read low) was 0.881 (active) and the normalized growth (locus YBR023C, strain chs3, active compounds read low) was 0.907 (active). The normalized growth (locus YBR171W, strain sec66, active compounds read low) was 0.858 (active), the normalized growth (locus YBR231C, strain swc5, active compounds read low) was 0.927 and the normalized growth (locus YBR279W, strain paf1, active compounds read low) was 0.943. It also gave a normalized growth (locus YCL011C, strain gbp2, active compounds read low) of 0.933, a normalized growth (locus YCL016C, strain dcc1, active compounds read low) of 0.943 and a normalized growth (locus YCL069W, strain vba3, active compounds read low) of 0.929. For the same compound, the normalized growth (locus YCR088W, strain abp1, active compounds read low) was 0.934, the normalized growth (locus YDL005C, strain med2, active compounds read low) was 0.954 and the normalized growth (locus YDL040C, strain nat1, active compounds read low) was 0.939. The normalized growth (locus YDR001C, strain nth1, active compounds read low) was 0.936, the normalized growth (locus YDR069C, strain doa4, active compounds read low) was 0.95 and the normalized growth (locus YDR137W, strain rgp1, active compounds read low) was 0.412 (active). For the same compound, the normalized growth (locus YDR159W, strain sac3, active compounds read low) was 0.771 (active), the normalized growth (locus YDR195W, strain ref2) was 0.863 and the normalized growth (locus YDR297W, strain sur2, active compounds read low) was 0.927. The normalized growth (locus YDR334W, strain swr1, active compounds read low) was 0.917, the normalized growth (locus YDR335W, strain msn5, active compounds read low) was 0.894 (active) and the normalized growth (locus YDR392W, strain spt3, active compounds read low) was 0.404 (active). The normalized growth (locus YEL003W, strain gim4, active compounds read low) was 0.919, the normalized growth (locus YEL037C, strain rad23, active compounds read low) was 0.941 and the normalized growth (locus YEL061C, strain CIN8 (second series), active compounds read low) was 0.946. The normalized growth (locus YER015W, strain faa2, active compounds read low) was 0.947, the normalized growth (locus YER016W, strain bim1, active compounds read low) was 0.913 (active) and the normalized growth (locus YER111C, strain swi4, active compounds read low) was 0.941. For the same compound, the normalized growth (locus YER155C, strain BEM2 (second series), active compounds read low) was 0.639 (active), the normalized growth (locus YFR010W, strain ubp6, active compounds read low) was 0.933 and the normalized growth (locus YGL167C, strain pmr1, active compounds read low) was 0.89 (active). For the same compound, the normalized growth (locus YGL173C, strain kem1, active compounds read low) was 0.851 (active), the normalized growth (locus YGL227W, strain vid30, active compounds read low) was 0.937 and the normalized growth (locus YGL240W, strain doc1, active compounds read low) was 0.77 (active). For the same compound, the normalized growth (locus YGL253W, strain hxk2, active compounds read low) was 0.855 (active), the normalized growth (locus YHR013C, strain ard1, active compounds read low) was 1.18 [resistant] (active) and the normalized growth (locus YHR027C, strain rpn1, active compounds read low) was 0.919 (active). The normalized growth (locus YHR030C, strain SLT2, active compounds read low) was 1.01, the normalized growth (locus YHR079C, strain IRE1, active compounds read low) was 0.981 and the normalized growth (locus YHR142W, strain chs7, active compounds read low) was 0.818 (active). The normalized growth (locus YJL092W, strain hpr5, active compounds read low) was 0.943, the normalized growth (locus YJL095W, strain BCK1 (second series), active compounds read low) was 0.694 (active) and the normalized growth (locus YJL095W, strain BCK1, active compounds read low) was 0.99. The normalized growth (locus YJL115W, strain asf1, active compounds read low) was 0.922, the normalized growth (locus YJL129C, strain trk1, active compounds read low) was 0.632 (active) and the normalized growth (locus YJL154C, strain vps35, active compounds read low) was 0.935. For the same compound, the normalized growth (locus YJL164C, strain tpk1, active compounds read low) was 0.899 (active), the normalized growth (locus YJL166W, strain qcr8, active compounds read low) was 0.871 (active) and the normalized growth (locus YJL187C, strain SWE1, active compounds read low) was 0.909 (active). The normalized growth (locus YJR066W, strain TOR1, active compounds read low) was 0.939, the normalized growth (locus YKL160W, strain elf1, active compounds read low) was 0.916 and the normalized growth (locus YKR026C, strain gcn3, active compounds read low) was 0.933. For the same compound, the normalized growth (locus YKR091W, strain srl3, active compounds read low) was 0.922 (active), the normalized growth (locus YLL001W, strain dnm1, active compounds read low) was 0.941 and the normalized growth (locus YLL026W, active compounds read low) was 0.935. The normalized growth (locus YLL041C, strain sdh2, active compounds read low) was 0.927 (active), the normalized growth (locus YLR027C, strain aat2, active compounds read low) was 0.922 (active) and the normalized growth (locus YLR113W, strain HOG1, active compounds read low) was 0.983. For the same compound, the normalized growth (locus YLR221C, strain rsa3, active compounds read low) was 0.859 (active), the normalized growth (locus YLR258W, strain gsy2, active compounds read low) was 0.919 and the normalized growth (locus YLR262C, strain YPT6 (second series), active compounds read low) was 0.409 (active). The normalized growth (locus YLR320W, strain mms22, active compounds read low) was 0.826 (active), the normalized growth (locus YLR342W, strain FKS1, active compounds read low) was 0.901 (active) and the normalized growth (locus YLR357W, strain rsc2, active compounds read low) was 0.866. The normalized growth (locus YLR370C, strain arc18, active compounds read low) was 0.925, the normalized growth (locus YLR384C, strain iki3, active compounds read low) was 0.945 and the normalized growth (locus YML120C, strain ndi1, active compounds read low) was 0.898 (active). The normalized growth (locus YMR058W, strain fet3, active compounds read low) was 0.883 (active), the normalized growth (locus YMR125W, strain sto1, active compounds read low) was 0.909 and the normalized growth (locus YMR129W, active compounds read low) was 0.918 (active). For the same compound, the normalized growth (locus YMR205C, strain PFK2, active compounds read low) was 0.783 (active), the normalized growth (locus YMR231W, strain pep5, active compounds read low) was 0.929 and the normalized growth (locus YNL071W, strain lat1, active compounds read low) was 0.888 (active). For the same compound, the normalized growth (locus YNL183C, strain NPR1, active compounds read low) was 0.946, the normalized growth (locus YNL209W, strain ssb2, active compounds read low) was 0.948 and the normalized growth (locus YNL248C, strain rpa49, active compounds read low) was 0.903. For the same compound, the normalized growth (locus YNL322C, strain KRE1 (second series), active compounds read low) was 0.919, the normalized growth (locus YNR049C, strain mso1, active compounds read low) was 0.95 and the normalized growth (locus YOR001W, strain rrp6, active compounds read low) was 0.882 (active). For the same compound, the normalized growth (locus YOR070C, strain gyp1, active compounds read low) was 0.918 (active), the normalized growth (locus YOR080W, strain dia2, active compounds read low) was 0.938 and the normalized growth (locus YOR083W, strain WHI5, active compounds read low) was 0.898. The normalized growth (locus YOR106W, strain vam3, active compounds read low) was 0.897, the normalized growth (locus YOR231W, strain MKK1, active compounds read low) was 0.994 and the normalized growth (locus YOR265W, strain rbl2, active compounds read low) was 0.925 (active). For the same compound, the normalized growth (locus YOR270C, strain vph1, active compounds read low) was 0.607 (active), the normalized growth (locus YOR290C, strain snf2, active compounds read low) was 0.925 and the normalized growth (locus YPL051W, strain arl3, active compounds read low) was 0.853 (active). The normalized growth (locus YPL078C, strain atp4, active compounds read low) was 0.862 (active), the normalized growth (locus YPL106C, strain sse1, active compounds read low) was 0.812 (active) and the normalized growth (locus YPL240C, strain hsp82, active compounds read low) was 0.912 (active). It also gave a normalized growth (locus YPL256C, strain CLN2, active compounds read low) of 0.989.
